FXN GAA850 act: frataxin GAA850 promoter activation | HEK293 lucGAA850 FXN promoter luciferase reporter, 24 h; percent of 10 µM SAHA response | activation, % at 6 µM | hit rate 0.56% among 360,000 | AID 540364;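 active = activation above the average of all compounds screened plus 3 SD, cutoff fixed separately per campaign, cut at about 7.5% in these data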;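 note: 0% = DMSO wells and 100% = 10 µM SAHA wells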
hgDAF-12 ag: hgDAF-12 agonism, primary luciferase screen; hit rate 1.8% among 370,000; activation, % at 6.8 µM; HEK293 GAL4-hgDAF12 UAS-luciferase reporter, agonist luminescence; normalized to butyrate control;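 active = activation above a cutoff set at the mean of all screened compounds plus 3 SD, cut at about 10% in these data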;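 note: 0% = DMSO wells and 100% = sodium butyrate wells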
DAX1 inh-1: inhibitors of human orphan nuclear receptor DAX1 (NR0B1) | P51843 | HEK293 Gal4-DAX1 luciferase reporter, luminescence | inhibition, % at 6.75 µM | hit rate 0.99% among 340,000;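 active = inhibition above the mean over all tested compounds plus 3 SD, cut at about 4.2% in these data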;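 note: 0% = DAX1-transfected cells with DMSO and 100% = empty-vector control cells with DMSO; inhibition shows as a rise in luminescence from relieved DAX1 repression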
Target sequence (P51843 207-470 limits assumed): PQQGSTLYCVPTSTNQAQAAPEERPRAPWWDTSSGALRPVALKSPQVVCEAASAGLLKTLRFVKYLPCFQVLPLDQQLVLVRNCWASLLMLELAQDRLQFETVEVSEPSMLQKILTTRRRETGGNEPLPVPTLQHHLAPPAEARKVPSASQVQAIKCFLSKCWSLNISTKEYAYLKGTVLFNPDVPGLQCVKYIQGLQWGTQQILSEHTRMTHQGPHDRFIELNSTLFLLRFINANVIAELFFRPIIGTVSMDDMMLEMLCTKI
hcDAF12 agonist: activators of H. contortus DAF-12 nuclear receptor. hit rate 1.4% among 370,000. AID 652067. HEK293 hcDAF-12 lit1-tk-luc reporter, luminescence; 0% DMSO, 100% Δ7-dafachronic acid. activation, % at 6.8 µM;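 active = activation above the mean of all tested compounds plus 3 SD, cut at about 5.5% in these data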;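 note: 100% = response to 3 µM Δ7-dafachronic acid high control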
DAX1 inh-2: blocks DAX1 repression of SF-1 activated StAR promoter; HEK293T StAR-luciferase reporter, SF-1/DAX-1 repression relief; inhibition, % at 6.8 µM; hit rate 1.1% among 370,000;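 active = inhibition above the mean over all tested compounds plus 3 SD, cut at about 3.6% in these data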;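 note: 0% = DAX-1 cells with DMSO and 100% = cells lacking DAX-1 with DMSO; higher inhibition means more luminescence from relief of DAX-1 repression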
ssDAF-12 act: activates DAF-12 receptor from parasite S. stercoralis | HEK293 ssDAF-12/GRIP1 lit1-tk-luc reporter, luminescence; % of 3 µM dafachronic acid response | activation, % at 6.8 µM | hit rate 1% among 370,000 | AID 652126;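 active = activation above the mean over all tested compounds plus 3 SD, cut at about 0.9% in these data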;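 note: 0% = DMSO-only wells and 100% = 3 µM delta7-dafachronic acid wells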
LXR ag: activates human LXR-beta, counter-screen for hcDAF-12 agonists; shares compounds with hcDAF12 agonist; 3,400 tested, under 10 active; AID 743027; activation, % at 6.8 µM; HEK293 Gal4-LXR tk-luc reporter, luminescence, 24 h; normalized: DMSO 0%, positive control 100%;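 active = mean percent activation of the reporter above a cutoff set as the average over tested compounds plus their standard deviation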
hcDAF12 ag: hcDAF-12 agonism, confirmation assay | shares compounds with hcDAF12 agonist | HEK293 hcDAF-12 lit1-tk-luc reporter, luminescence; % of Δ7-dafachronic acid response | activation, % at 6.8 µM | hit rate 61% among 3,400 | AID 743032;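 active = mean activation across triplicate tests above the threshold derived from the earlier primary screen, cut at about 5.5% in these data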;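 note: 0% = DMSO only wells and 100% = 3 µM Δ7-dafachronic acid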
hgDAF12 conf: confirmation of H. glycines DAF-12 agonists | shares compounds with hgDAF-12 ag | HEK293 GAL4-hgDAF12 luciferase reporter, agonist mode; percent of butyrate response | activation, % at 6.8 µM | hit rate 80% among 3,300 | AID 743050;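 active = mean activation over triplicate wells above the hit cutoff derived from the earlier primary screen, cut at about 11% in these data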;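 note: 0% = DMSO low control and 100% = 2 mM sodium butyrate high control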
LXR ag 2: LXR-beta agonism as DAF-12 counter-screen | HEK293 Gal4-LXR luciferase reporter, 24 h | shares compounds with hgDAF-12 ag | activation, % at 6.8 µM | 3,300 tested, under 10 active;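 active = mean activation of the triplicate above a set limit carried over from the primary screen, none filed active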
The depositor's hits bear a star; nt = not tested or not shown. Compounds with a hit are over-represented: about 4.5% of the library has one in this group of screens.

SMILES	FXN GAA850 act	hgDAF-12 ag	DAX1 inh-1	hcDAF12 agonist	DAX1 inh-2	ssDAF-12 act	LXR ag	hcDAF12 ag	hgDAF12 conf	LXR ag 2
COc1ccc2c(c1)CC/C(=C/c1ccco1)C2=O	4	16*	2	8.6*	4.2*	0	2	6.2*	16*	1
Cn1nc(-c2ccccc2)cc1NC(=O)Nc1ccc(F)cc1	0	0	1	1	0	-1	nt	nt	nt	nt
O=C(c1ccc(CSc2nc3ccncc3[nH]2)cc1)N1CCN(c2cccc(Cl)c2)CC1	-2	-11	-3	-5	-5	-2	nt	nt	nt	nt
Cc1ccccc1C1=NC(c2ccc(F)cc2F)ON1 (stereo not given)	3	2	0	-1	0	-1	nt	nt	nt	nt
CCOC(=O)CC[C@@H]1CC[C@]2(CCCN(Cc3nccn3C)C2)O1	nt	3	nt	-1	-1	-2	nt	nt	nt	nt
COc1ccc(S[C@]2(C(=O)N3CCOCC3)CC(=O)N(c3ccc(C#N)cc3)[C@@H]2c2ccc(OC)cc2)cc1	nt	-2	nt	-2	-2	-1	nt	nt	nt	nt
Cn1c(=O)c(C(=O)Nc2ccccn2)c(O)c2ccccc21	3	17*	4	14*	3.9*	3.0*	2	18*	24*	1
Cc1ccc(C)c(/C=N/Nc2nc3ccccc3c(=O)n2O)c1	2	3	nt	-1	1	-1	nt	nt	nt	nt
CCc1ccc2oc(-c3cccc(N)c3)nc2c1	1	16*	-1	16*	4.3*	3.3*	2	14*	24*	1
CC1CCCC(NC(=O)C2CCN(S(=O)(=O)N3CCCCC3)CC2)C1C (stereo not given)	-1	-1	2	-1	0	-1	nt	nt	nt	nt
Fc1ccc(-c2csc(Nc3ccccn3)n2)c(F)c1	6	14*	3	15*	2	3.4*	2	16*	20*	1
COc1nc(C)ccc1-c1noc(-c2cccs2)n1	4	14*	nt	8.4*	3	0	1	6.2*	16*	1
O=C(COC(=O)c1cccc(S(=O)(=O)N2CCOCC2)c1)NC1CCCCC1	-1	1	1	0	1	-2	nt	nt	nt	nt
Oc1nc(Nc2cccc(Cl)c2)sc1/C=C1\C=Nc2ccccc21	4	3	-1	0	0	-2	nt	nt	nt	nt
Cc1nc(NC(=O)c2cccc(-c3cc4ccccc4oc3=O)c2)ccc1Br	-1	2	2	0	1	-1	nt	nt	nt	nt
O=C(CSc1ncnc2ccccc12)c1cccs1	2	19*	1	16*	1	2.4*	1	8.8*	17*	1
Cc1ccc(Nc2ncnc3c2oc2ccccc23)cc1	5	15*	4.3*	11*	2	1.3*	2	8.1*	18*	1
CC(=C/c1ccccc1)/C=N/NC(=O)c1cccs1	3	19*	nt	7.8*	2	-1	2	8.2*	15*	1
O=C(CSc1nc2ccccc2nc1N1CCCC1)N1CCN(c2cccc(C(F)(F)F)c2)CC1	nt	0	nt	-1	0	-1	nt	nt	nt	nt
CS(=O)(=O)c1cnc2c(-c3ccc(F)cc3)cnn2c1N	7	5	2	4	1	0	nt	nt	nt	nt
COc1ccc(-c2cc(=O)c3ccccc3o2)cc1	6	20*	8.4*	9.0*	4	0	1	8.2*	15*	1
CC(=O)Nc1ccc2nc(NC(=O)c3cccs3)sc2c1	3	21*	3	6.7*	4.2*	1.8*	1	9.2*	13*	1
COc1cccc(/C=C/c2ccc3cccc(O)c3n2)c1OC	5	10	2	5	1	0	nt	nt	nt	nt
COc1cccc(-c2nc3ccccc3s2)c1	3	17*	1	15*	4.4*	1.7*	2	11*	27*	1
CCCn1c(CCC(=O)O)nc2cc(S(=O)(=O)N(CC)CC)ccc21	0	2	-2	2	0	-2	nt	nt	nt	nt
SMILES	FXN GAA850 act	hgDAF-12 ag	DAX1 inh-1	hcDAF12 agonist	DAX1 inh-2	ssDAF-12 act	LXR ag	hcDAF12 ag	hgDAF12 conf	LXR ag 2
O=[N+]([O-])c1ccc(NN=Cc2cccc(O)c2)nc1	5	18*	5.6*	10*	1	1	1	4	21*	1
CCC1=Nc2ccccc2NC2=C1C(=O)CCC2	6	14*	2	15*	4	2.6*	0	7.9*	10	0
CC1=C2N=C(N)N(Cc3ccccc3)C(Cc3ccccc3)C2n2c(=O)n(-c3ccccc3)c(=O)n2C1 (stereo not given)	nt	2	nt	1	0	-1	nt	nt	nt	nt
COc1ccc(NC(=O)CSc2nc(C)cc(=O)[nH]2)cc1OC	nt	0	nt	-1	0	0	nt	nt	nt	nt
CC(C)NC(=O)c1cc(-c2ccc3c(c2)OCO3)on1	2	14*	2	6.6*	3	0	1	5	14*	1
Cc1noc(C(=O)Nc2ccc(C#N)cc2)c1Cl	0	5	-1	-2	0	-1	nt	nt	nt	nt
O=C(NNC(=O)c1cc2ccccc2o1)c1ccc(F)cc1	3	0	1	2	3	0	nt	nt	nt	nt
Nc1cc(-c2nc3ncccc3o2)ccc1Cl	5	14*	2	12*	3	1.4*	1	8.3*	10	0
CC1CN(CC(O)COC(c2ccc(Cl)cc2)c2ccc(Cl)cc2)CC(C)O1 (stereo not given)	2	0	0	-2	-1	-1	nt	nt	nt	nt
Cc1csc(NC(=O)c2cc3c(s2)CCC3)n1	0	17*	-1	7.4*	3	1	2	9.0*	18*	1
O=C(NCCO)c1ccc2c3n(nc2c1)-c1ccc(Cl)cc1CO3	5	9	3	4	2	0	nt	nt	nt	nt
Cc1cc(-c2csc(Nc3ccccn3)n2)ccc1F	1	17*	4	15*	2	1.7*	2	12*	19*	1
O=C(Nc1ncccc1O)c1ccc(Oc2ccccc2)cc1	4	19*	1	6.8*	3.8*	0	1	5.8*	26*	1
O=C(Nc1ccccc1)c1cc2ccccc2s1	2	22*	3	10*	4.2*	1.1*	2	11*	20*	1
CCCCCN(C(=O)CCC(=O)OCC(=O)N(C)C1CCCCC1)c1c(N)n(CCCC)c(=O)[nH]c1=O	0	14*	-1	-1	1	-1	nt	nt	-2	0
